PubChem BioAssay AID1259240 (Keith Lab, Institute of Cancer Science, University of …, 2017)
Calls of active or inactive are those of the source. Rule as the data show it: active = fold change mostly below about -2 (no sharp cut-off); inactive = mostly above about -1.8.

Assay: modulation of TERT promoter-driven luciferase – cell-based, luciferase reporter, human, primary screen (AID 1259240)
Conditions: A2780 TERT promoter luciferase reporter, 16 h; at 20 µM, fold versus average of vehicle-only wells

Fold change, inactive:
CCN(CC)CCNc1nc2c(c(=O)[nH]c(=O)n2C)n1Cc1ccccc1Cl -1.23
Cc1noc(C(=O)NCC(C)C)c1Cl -1.74
CC(NC(=O)c1cnn2c(C(F)F)cc(-c3ccccc3)nc12)c1ccccc1 (stereo not given) -1.39
Cn1c2ccccc2c2cnn(CC(=O)NCCc3c[nH]c4ccccc34)c(=O)c21 1.23
Cc1ccn2cc(-c3cccc(S(=O)(=O)N4CC(C)OC(C)C4)c3)nc2c1 (stereo not given) -1.09
O=C(NC1CCCC1)C1CCC(CNS(=O)(=O)c2cccc3nsnc23)CC1 (stereo not given) -1.64
CCOC(=O)CSc1nc(SCC(=O)OCC)c2c3c([nH]c2n1)CCCC3 1.35
Cc1cc(C)c2c(=O)n(CC(=O)N3CCOCC3)sc2n1 1.35
O=C1c2ccccc2C(=O)N1CCC1=NCCc2ccccc21 -1.59
O=C1CC(c2cc3c(cc2Cl)OCO3)c2cc3c(cc2N1)OCCO3 (stereo not given) 1.12
COc1ccc2c(c1)/C(=c1/sc3n(c1=O)CN(c1ccc(C)c(Cl)c1)CN=3)C(=O)N2 -1.71
Cc1ccc(-c2cc(N)n(S(=O)(=O)c3cccc4nsnc34)n2)cc1 -1.42
Cc1cc(NC(=O)CSc2nnc(Cc3cc(=O)[nH]c(=O)[nH]3)n2-c2ccc(Cl)cc2)no1 -1.22
Cc1cc(C)n(-c2nc3cc(Cl)ccc3nc2Cl)n1 1.03
O=C(Cc1ccc(NC2=NC3CS(=O)(=O)CC3S2)cc1)NCc1ccco1 (stereo not given) -1.32
Cn1c(=O)oc2cc(S(=O)(=O)N3CCC(C(=O)Nc4nccs4)CC3)ccc21 1.31
CCOC(=O)CN1CC23C=CC(O2)C(C(=O)Nc2ccc(OCC)cc2)C3C1=O (stereo not given) 1.29
c1cc2nncn2nc1N1CCN(C2CCCCC2)CC1 -1.21
c1csc(CSc2nnc3sc4ccccc4n23)c1 1.26
COC(CNS(=O)(=O)c1cccc2cccnc12)OC -1.06
CC(=O)c1cc2c(cc1NC(=O)c1cc(C)nn1-c1ccccc1)OCO2 -1.17
Cc1ccc(-c2nnc3c4ccccc4c(C)nn23)cc1S(=O)(=O)NCC1CCCO1 (stereo not given) 1.3
Cc1ccc(-c2n[nH]c3c2C(c2ccccn2)N(c2ccc(C(=O)O)cc2)C3=O)cc1 (stereo not given) -1.91
COc1cc(Nc2nnc(Cc3ccncc3)c3ccccc23)cc(OC)c1OC -1.31
CCc1ccc2c(c1)c1n[nH]c(=S)nc1n2CC 1.17
Cc1ccc2oc(-c3ccccc3C(=O)O)cc(=O)c2c1 1.62
Cc1ccc(-c2nc3ccccc3n3cc4c(=O)n(C)c(=O)n(C)c4c23)cc1 -1.32
COc1cccc(-c2cc(N)n(S(=O)(=O)c3cccc4nsnc34)n2)c1 1.15
CC(=O)c1ccc(N2CCN(C(=O)CCCc3nnc4n5nc(C)nc5c5ccccc5n34)CC2)cc1 -1.6
CC(=O)c1cccc(NC(=O)Nc2ccc3snnc3c2)c1 -1.05
c1ccc(-c2nnc3ccc(N4CCC5(CC4)OCCO5)nn23)cc1 1.02
Cc1ccn(CN2CCN(Cn3ccc(C)n3)C2=S)n1 1.29
CCN(CC)C(=O)c1sc(N2C(=O)Nc3ccccc3N2O)c(C(=O)OC)c1C 1.14

Fold change, active:
Cc1ccn2c(NC(=O)CC(C)C)c(-c3ccc(F)cc3)nc2c1 -2.38
Cc1cccc2nc(COc3ccc(Cl)cc3)cn12 -4.52
COc1ccc(Nc2ncc(F)c(N3CCOCC3)n2)cc1 -3.37
Cc1ccc(OCc2nc(-c3ccc(-n4cccc4)cc3)no2)cc1C -2.34
O=C(Cn1c(=O)c2ccccc2n(CC(=O)Nc2ccc(F)cc2F)c1=O)NCc1ccco1 -2.2
Cc1cc(C)cc(N(CC(=O)NCc2cccs2)S(=O)(=O)c2c(C)[nH]c(=O)[nH]c2=O)c1 -2.11
CCc1nc(N)c(C#N)c(-c2ccco2)c1C -2.16
